Data published in PubChem BioAssay (Tox21).
“And” between values parts separate entries of the source, which are not always exact repeats. Identical values can stand only once. Records with an inconclusive call do not appear. The source made the active and inactive calls. Unless noted, the call rests on the fitted dose curve; in most records, active means well fitted curve in the direction sought with a large enough effect in the repeat runs; inconclusive means weak or mixed curves; inactive means no such curve, though single readings can be large; an effect the other way counts as inactive or inconclusive.

Biological target: Androgen receptor (Homo sapiens) (UniProt P10275)
Assay: qHTS assay to identify small molecule antagonists of the androgen receptor (AR) signaling pathway (AID 743035; active means well fitted inhibition curve with a large enough effect in the signal ratio in the repeat runs, not every such curve was filed as active; the % refers to the signal ratio; further: potency means the concentration at half of the fitted maximal effect)
Conditions: HEK293 AR-UAS-bla, R1881-stimulated, beta-lactamase FRET, 16 h; series mostly up to 58.5 µM; activity change, negative = inhibition: at the top concentration
How it was run: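 Quantitative HTS of the Tox21 10K library used HEK293 AR-UAS-bla cells stimulated with R1881 alongside compound for 16 h at 37C, followed by beta-lactamase FRET detection (LiveBLAzer B/G, 2 h, RT).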
On the % scale 0 is the no-effect control and ±100 the full control effect.

Androgen receptor (Homo sapiens), sequence (P10275 whole entry, looked up): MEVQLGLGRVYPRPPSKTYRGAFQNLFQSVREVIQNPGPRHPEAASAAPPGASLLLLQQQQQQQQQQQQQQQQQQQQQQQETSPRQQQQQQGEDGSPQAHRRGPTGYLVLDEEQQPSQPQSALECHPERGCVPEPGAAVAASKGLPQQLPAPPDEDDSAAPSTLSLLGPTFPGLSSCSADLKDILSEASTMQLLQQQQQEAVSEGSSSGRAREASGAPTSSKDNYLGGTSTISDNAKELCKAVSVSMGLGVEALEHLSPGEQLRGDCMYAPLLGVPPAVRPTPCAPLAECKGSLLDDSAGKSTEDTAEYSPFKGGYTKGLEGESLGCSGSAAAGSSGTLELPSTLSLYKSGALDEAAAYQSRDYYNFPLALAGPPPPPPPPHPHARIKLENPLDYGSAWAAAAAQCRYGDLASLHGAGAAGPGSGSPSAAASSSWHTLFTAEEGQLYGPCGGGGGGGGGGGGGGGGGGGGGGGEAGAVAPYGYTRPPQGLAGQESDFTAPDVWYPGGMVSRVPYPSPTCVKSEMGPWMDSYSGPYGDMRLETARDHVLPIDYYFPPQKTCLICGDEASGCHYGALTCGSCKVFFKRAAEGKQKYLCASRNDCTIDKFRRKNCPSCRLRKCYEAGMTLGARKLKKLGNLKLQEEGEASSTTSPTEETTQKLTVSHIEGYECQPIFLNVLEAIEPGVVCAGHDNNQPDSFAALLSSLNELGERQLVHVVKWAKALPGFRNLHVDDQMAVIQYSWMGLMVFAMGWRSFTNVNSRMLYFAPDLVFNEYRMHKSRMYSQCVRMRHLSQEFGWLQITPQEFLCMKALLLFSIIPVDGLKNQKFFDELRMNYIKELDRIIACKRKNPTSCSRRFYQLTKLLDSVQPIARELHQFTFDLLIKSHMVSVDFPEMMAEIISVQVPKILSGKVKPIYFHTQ

Structure (SMILES)	activity change, negative = inhibition	Potency
CC(C)N1C(=O)N(c2ccccc2)CSC1=NC(C)(C)C	2.1% (inactive)	
CC(=O)/C=C/c1ccc2c(c1)OCO2		12.4 µM (active)
CCCSP(=O)(OCC)SCCC	14.4% [at 78.9 µM] (inactive)	
O=C(CCl)Nc1ccccc1		15.5 µM (active)

Biological target: Androgen receptor (Homo sapiens) (UniProt P10275)
Assay: qHTS assay to identify small molecule agonists of the androgen receptor (AR) signaling pathway using the MDA cell line (AID 743040; further: nearly all actives have a fitted effect of over 20% in size)
Conditions: MDA-kb2 AR-luc cells, MMTV luciferase, 16 h; series mostly up to 70.3 µM; activity change: at the top concentration
How it was run: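 Luciferase agonist assay: 16 h compound exposure at 37C without CO2 in MDA-kb2 AR-luc cells, whose MMTV promoter responds to both AR and GR. Luminescence measured after 30 min room-temperature incubation with ONE-Glo.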

Structure (SMILES)	activity change
CC(C)N1C(=O)N(c2ccccc2)CSC1=NC(C)(C)C	-10.3% (inactive)
CC(=O)/C=C/c1ccc2c(c1)OCO2	-9.39% [at 95 µM, stronger effect = higher value] (inactive)
CCCSP(=O)(OCC)SCCC	10.9% [at 95 µM, stronger effect = higher value] (inactive)
CCOP(=O)(NC(C)C)Oc1ccc(SC)c(C)c1 (configuration not stated)	-6.01% (inactive)
O=C(CCl)Nc1ccccc1	-11% (inactive)
CCCCCCCCc1ccc(O)cc1	156% [at 95 µM, stronger effect = higher value] (inactive)
Oc1cc(Cl)c(Cl)c(Cl)c1	-1.82% (inactive)
CCOc1cc(C(C)(C)C)ccc1C1COC(c2c(F)cccc2F)=N1 (configuration not stated)	-10.1% (inactive)

System: not listed separately
Assay: qHTS assay to identify small molecule antagonists of the androgen receptor (AR) signaling pathway using the MDA cell line - cell viability counter screen (AID 743041; further: nearly all actives have a fitted effect of over 45% in size; further: potency means the concentration at half of the fitted maximal effect)
Conditions: MDA-kb2 viability, CellTiter-Fluor, 16 h, cells co-treated with R1881 androgen agonist; series mostly up to 70.3 µM; viability change, negative = cytotoxic: at the top concentration
How it was run: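 Viability read by CellTiter-Fluor fluorescence in the same wells as the antagonist screen, added after 15.5 h of a 16 h, 37C exposure. Human breast carcinoma MDA-kb2 AR-luc cells, compounds co-dosed with agonist R1881.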

Structure (SMILES)	viability change, negative = cytotoxic	Potency
CC(C)N1C(=O)N(c2ccccc2)CSC1=NC(C)(C)C	-9.16% (inactive)	
Clc1ccc(C(c2ccccc2Cl)C(Cl)(Cl)Cl)cc1 (configuration not stated)		inactive
OC(c1ccc(Cl)cc1)(c1ccc(Cl)cc1)C(Cl)(Cl)Cl	-4.01% (inactive)	
CCCSP(=O)(OCC)SCCC	7.2% [at 95 µM] (inactive)	
Oc1ccc2ccc3cccc4ccc1c2c34	12.7% (inactive)	
C[C@]12CC[C@H]3[C@@H](CCC4=CC(=O)CC[C@@]43C)[C@@H]1CC[C@@H]2O	-5.42% (inactive)	
CCOP(=O)(NC(C)C)Oc1ccc(SC)c(C)c1 (configuration not stated)	23.3% (inactive)	
CCN(CC)C(=S)[S-].CCN(CC)C(=S)[S-].[Zn+2]		0.96 µM (active)
O=C(CCl)Nc1ccccc1		54.5 µM (active)
CCCCCCCCCCCCCCC(Br)C(=O)O (configuration not stated)	9.32% (inactive)	
O=c1ssc(Cl)c1Cl	-0.093% (inactive)	
CC(=O)[O-].CC(=O)[O-].O.O.[Cd+2]	-2.71% (inactive)	
O=S(=O)(c1ccc(Cl)cc1)c1ccc(Cl)cc1	-8.75% [at 95 µM] (inactive)	
Oc1cc(Cl)c(Cl)c(Cl)c1	-6.06% (inactive)	
COC12CC[C@@]3(C[C@@H]1C(C)(O)C(C)(C)C)[C@H]1Cc4ccc(O)c5c4[C@@]3(CCN1CC1CC1)[C@H]2O5 (some centres not stated)		60.7 µM (active)
CS(=O)(=O)c1ccc(C(=O)C2C(=O)CCCC2=O)c([N+](=O)[O-])c1	-9.77% [at 95 µM] (inactive)	
CC(C)(C)C(O)/C(=C\c1ccc(Cl)cc1Cl)n1cncn1 (configuration not stated)	-8.68% [at 95 µM] (inactive)	
CCOCCOC(C)=O	18.6% (inactive)	
CCOc1cc(C(C)(C)C)ccc1C1COC(c2c(F)cccc2F)=N1 (configuration not stated)	-0.827% (inactive)	

Biological target: Androgen receptor (Homo sapiens) (UniProt P10275)
Assay: qHTS assay to identify small molecule antagonists of the androgen receptor (AR) signaling pathway using the MDA cell line (AID 743042; further: nearly all actives have a fitted effect of over 55% in size; further: potency means the concentration at half of the fitted maximal effect)
Conditions: MDA-kb2 AR-luc, MMTV luciferase, R1881 antagonist, 16 h; series mostly up to 70.3 µM; activity change, negative = inhibition: at the top concentration
How it was run: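 Antagonist mode: compounds plus R1881 agonist added to MDA-kb2 AR-luc cells, incubated 16 h at 37C. Luciferase reporter luminescence quantified, with multiplexed CellTiter-Fluor readout for cell viability.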

Structure (SMILES)	Potency	activity change, negative = inhibition
CC(=O)/C=C/c1ccc2c(c1)OCO2	61.4 µM (active)	
O=C(CCl)Nc1ccccc1	27.3 µM (active)	
CCCCCCCCc1ccc(O)cc1		37.3% [at 95 µM] (inactive)

System: not listed separately
Assay: qHTS assay to identify small molecule antagonists of the thyroid receptor (TR) signaling pathway - cell viability counter screen (AID 743064); further: nearly all actives have a fitted effect of over 50% in size; further: potency means the concentration at half of the fitted maximal effect
Conditions: GH3.TRE-Luc viability, CellTiter-Fluor, 24 h; series mostly up to 70.3 µM; activity change, negative = cytotoxic: at the top concentration
How it was run: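 CellTiter-Fluor readout, 30 min at 37 °C/5% CO2, following 23.5 h incubation of GH3.TRE-Luc cells with test compound and 1 nM T3 (final).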

Structure (SMILES)	Potency	activity change, negative = cytotoxic
Clc1ccc(C(c2ccccc2Cl)C(Cl)(Cl)Cl)cc1 (configuration not stated)	27.5 µM (active) and 40.2 µM (active)	
Oc1ccc(C2(c3ccc(O)cc3)c3ccccc3-c3ccccc32)cc1	27.3 µM (active)	
C[C@]12CC[C@H]3[C@@H](CCC4=CC(=O)CC[C@@]43C)[C@@H]1CC[C@@H]2O		14.5% (inactive)
CC(C)(C)c1cc([N+](=O)[O-])cc(C(C)(C)C)c1O	12.2 µM (active)	
CCOP(=O)(NC(C)C)Oc1ccc(SC)c(C)c1 (configuration not stated)	61.1 µM (active)	
CC[C@H](C)[C@H]1O[C@]2(C=C[C@@H]1C)C[C@@H]1C[C@@H](C/C=C(\C)[C@@H](O[C@H]3C[C@H](OC)[C@@H](O[C@H]4C[C@H](OC)[C@@H](O)[C@H](C)O4)[C@H](C)O3)[C@@H](C)/C=C/C=C3\CO[C@@H]4[C@H](O)C(C)=C[C@@H](C(=O)O1)[C@]34O)O2	3.22 µM (active)	
CCN(CC)C(=S)[S-].CCN(CC)C(=S)[S-].[Zn+2]	5.4 µM (active)	
O=C(CCl)Nc1ccccc1	24.3 µM (active)	
O=C(Nc1ccc2[nH]ccc2c1)c1cc2cc(F)ccc2n1Cc1cccc(F)c1	10.9 µM (active)	
O=C(CCl)C(Cl)Cl	8.71 µM (active)	
CCCCCCCCc1ccc(O)cc1	46.1 µM (active)	
CCCCCCCCCCCCCCC(Br)C(=O)O (configuration not stated)	43.3 µM (active)	
O=c1ssc(Cl)c1Cl	48.6 µM (active)	
CC(=O)[O-].CC(=O)[O-].O.O.[Cd+2]	24 µM (active)	
Oc1ccc(C2(c3ccc(O)cc3)CCCCC2)cc1	57.9 µM (active)	
COC12CC[C@@]3(C[C@@H]1C(C)(O)C(C)(C)C)[C@H]1Cc4ccc(O)c5c4[C@@]3(CCN1CC1CC1)[C@H]2O5 (some centres not stated)	21.5 µM (active)	
CS(=O)(=O)c1ccc(C(=O)C2C(=O)CCCC2=O)c([N+](=O)[O-])c1	55.4 µM (active)	
CC(C)(C)C(O)/C(=C\c1ccc(Cl)cc1Cl)n1cncn1 (configuration not stated)	83 µM (active)	
C=CC(=O)OCCCCOC(=O)C=C	17.2 µM (active)	
CCCCCCCCCCCCBr		-3.67% (inactive)
ClC1=C(Cl)[C@]2(Cl)[C@@H]3[C@@H]4C[C@@H]([C@H]5O[C@@H]45)[C@@H]3[C@@]1(Cl)C2(Cl)Cl	40.9 µM (active)	
C1CCC2CCCCC2C1 (configuration not stated)		1.21% [at 95 µM] (inactive)
COc1ccc(N)cc1N	37 µM (active)	
CC(C)C1CCC(Cc2ccc(Cl)cc2)C1(O)Cn1cncn1 (configuration not stated)	60.5 µM (active)	
Clc1ccc(COC(Cn2ccnc2)c2ccc(Cl)cc2Cl)cc1 (configuration not stated)	13.3 µM (active) and 27.2 µM (active)	
N#CCCC(Br)(C#N)CBr (configuration not stated)	15.4 µM (active)	
O=CC(Br)(Br)Br	19.3 µM (active)	
CCOc1cc(C(C)(C)C)ccc1C1COC(c2c(F)cccc2F)=N1 (configuration not stated)	18.6 µM (active)	
